Laboratory results: the supplement of paper PMC10849652
Of roughly 7,900 targets only a part is listed; those with a hit were picked by preference. About 0.6% of all pairs of compound and target were hits.

Legend:
Experiment in all cases: log2 fold change, soluble protein after heating vs DMSO (PISA); higher = thermal stabilisation; K562 cells, 10 uM, 30 min; active = over 0.2 and 3.5 SD of the protein, either way, in both replicates (recomputed)
[1] = compound: CC1=C(C=C(C=C1)NC(=O)C2=CC(=CC=C2)C(C)(C)C#N)NC3=CC4=C(C=C3)N=CN(C4=O)C
Summary of the method: (§1)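 For each measurement, 10 μM compound was applied for 30 min to K562 cells at 2×10^6 cells/mL. Aliquots were heated for 3 min across 48°C-58°C, pooled, and extracted in PBS with 0.5% NP-40 at 4°C; the supernatant after 21,000xg for 90 min was soluble protein. This was quantified by TMTpro 16plex LC-MS/MS with channel sums equalised, and thermal stability was reported relative to control samples from duplicates, on a log2 fold-change scale.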

[2] = compound: CC1=C(C=C(C=C1)NC(=O)C2=CC(=CC=C2)N(C)C)NC(=O)C3=CC=C(C=C3)O
Summary of the method: as §1

[3] = compound: CC1=CC=C(C=C1)SC2=C3C=C(SC3=CN=C2)C(=O)N
Summary of the method: as §1

[4] = compound: CC1=NC(=CC=C1)C2=C(N=C(N2)C(C)(C)C)C3=CC4=NC=CN=C4C=C3
Summary of the method: as §1

Nexturastat A = compound: CCCCN(Cc1ccc(C(=O)NO)cc1)C(=O)Nc1ccccc1 [Nexturastat A]
Summary of the method: as §1

vemurafenib = compound: CCCS(=O)(=O)Nc1ccc(F)c(C(=O)c2c[nH]c3ncc(-c4ccc(Cl)cc4)cc23)c1F [vemurafenib]
Summary of the method: as §1

[5] = compound: CCCS(=O)(=O)Nc1ccc(F)c(C(=O)c2c[nH]c3ncc(Cl)cc23)c1F
Summary of the method: as §1

[6] = compound: CCCc1cc(C)[nH]c(=O)c1CNC(=O)c1cc(-c2ccnc(N3CCN(C)CC3)c2)cc2c1cnn2C(C)C
Summary of the method: as §1

givinostat = compound: CCN(CC)Cc1ccc2cc(COC(=O)Nc3ccc(C(=O)NO)cc3)ccc2c1 [givinostat]
Summary of the method: as §1

barasertib = compound: CCN(CCCOc1ccc2c(Nc3cc(CC(=O)Nc4cccc(F)c4)[nH]n3)ncnc2c1)CCOP(=O)(O)O [barasertib]
Summary of the method: as §1

Measured: log2 fold change

AFDN isoform 5 (UniProt P55196)
inactive: [1] -0.031 | [2] -0.049 | [3] 0 | [4] 0.087 | Nexturastat A -0.033 | vemurafenib 0.021 | [5] 0.023 | [6] 0.007 | givinostat 0.062 | barasertib 0.015

ADD2 (UniProt P35612)
inactive: [1] -0.014 | [2] 0.018 | [3] -0.01 | [4] 0.002 | Nexturastat A 0.026 | vemurafenib -0.03 | [5] -0.002 | [6] 0.01 | givinostat -0.007 | barasertib -0.011

BLVRB (UniProt P30043)
Chain of UniProt P30043 (P30043 whole entry, looked up): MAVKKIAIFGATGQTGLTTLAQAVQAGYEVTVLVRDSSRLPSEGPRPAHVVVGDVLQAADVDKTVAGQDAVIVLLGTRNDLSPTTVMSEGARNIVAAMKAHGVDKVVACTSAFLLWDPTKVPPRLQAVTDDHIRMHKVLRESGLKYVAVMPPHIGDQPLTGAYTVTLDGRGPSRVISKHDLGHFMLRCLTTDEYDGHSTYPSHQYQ
inactive: [1] 0.094 | [2] -0.023 | [3] -0.025 | [4] 0.027 | Nexturastat A -0.014 | vemurafenib 0.069 | [5] 0.063 | [6] 0.037 | givinostat 0.03 | barasertib 0.025

ADPRH (UniProt P54922)
inactive: [1] 0.014 | [2] -0.008 | [3] -0.002 | [4] -0.134 | Nexturastat A 0.015 | vemurafenib 0.071 | [5] -0.037 | [6] -0.005 | givinostat 0.025 | barasertib -0.036

ATP6V0A2 (UniProt Q9Y487)
inactive: [1] 0.021 | [2] 0.016 | [3] 0.006 | [4] -0.013 | Nexturastat A 0.024 | vemurafenib 0.026 | [5] 0.014 | [6] 0.014 | givinostat 0.02 | barasertib 0.008

BLOC1S3 (UniProt Q6QNY0)
inactive: [1] -0.03 | [2] 0.049 | [3] 0.046 | [4] 0.052 | Nexturastat A -0.031 | vemurafenib -0.049 | [5] -0.029 | [6] -0.058 | givinostat -0.016 | barasertib 0.021

ADD1 isoform 3 (UniProt P35611)
inactive: [1] -0.015 | [2] -0.031 | [3] -0.026 | [4] 0.015 | Nexturastat A 0.025 | vemurafenib -0.059 | [5] 0.013 | [6] -0.025 | givinostat -0.015 | barasertib -0.022

ACP2 (UniProt P11117)
inactive: [1] -0.014 | [2] -0.013 | [3] 0.029 | [4] -0.027 | Nexturastat A -0.08 | vemurafenib 0.017 | [5] -0.023 | [6] -0.038 | givinostat 0 | barasertib 0.016

ATP11A (UniProt P98196)
inactive: [1] -0.033 | [2] -0.022 | [3] -0.039 | [4] -0.007 | Nexturastat A -0.005 | vemurafenib 0.032 | [5] -0.027 | [6] -0.035 | givinostat -0.007 | barasertib -0.033

ATP13A2 (UniProt Q9NQ11)
Chain of UniProt Q9NQ11 (Q9NQ11 whole entry, looked up): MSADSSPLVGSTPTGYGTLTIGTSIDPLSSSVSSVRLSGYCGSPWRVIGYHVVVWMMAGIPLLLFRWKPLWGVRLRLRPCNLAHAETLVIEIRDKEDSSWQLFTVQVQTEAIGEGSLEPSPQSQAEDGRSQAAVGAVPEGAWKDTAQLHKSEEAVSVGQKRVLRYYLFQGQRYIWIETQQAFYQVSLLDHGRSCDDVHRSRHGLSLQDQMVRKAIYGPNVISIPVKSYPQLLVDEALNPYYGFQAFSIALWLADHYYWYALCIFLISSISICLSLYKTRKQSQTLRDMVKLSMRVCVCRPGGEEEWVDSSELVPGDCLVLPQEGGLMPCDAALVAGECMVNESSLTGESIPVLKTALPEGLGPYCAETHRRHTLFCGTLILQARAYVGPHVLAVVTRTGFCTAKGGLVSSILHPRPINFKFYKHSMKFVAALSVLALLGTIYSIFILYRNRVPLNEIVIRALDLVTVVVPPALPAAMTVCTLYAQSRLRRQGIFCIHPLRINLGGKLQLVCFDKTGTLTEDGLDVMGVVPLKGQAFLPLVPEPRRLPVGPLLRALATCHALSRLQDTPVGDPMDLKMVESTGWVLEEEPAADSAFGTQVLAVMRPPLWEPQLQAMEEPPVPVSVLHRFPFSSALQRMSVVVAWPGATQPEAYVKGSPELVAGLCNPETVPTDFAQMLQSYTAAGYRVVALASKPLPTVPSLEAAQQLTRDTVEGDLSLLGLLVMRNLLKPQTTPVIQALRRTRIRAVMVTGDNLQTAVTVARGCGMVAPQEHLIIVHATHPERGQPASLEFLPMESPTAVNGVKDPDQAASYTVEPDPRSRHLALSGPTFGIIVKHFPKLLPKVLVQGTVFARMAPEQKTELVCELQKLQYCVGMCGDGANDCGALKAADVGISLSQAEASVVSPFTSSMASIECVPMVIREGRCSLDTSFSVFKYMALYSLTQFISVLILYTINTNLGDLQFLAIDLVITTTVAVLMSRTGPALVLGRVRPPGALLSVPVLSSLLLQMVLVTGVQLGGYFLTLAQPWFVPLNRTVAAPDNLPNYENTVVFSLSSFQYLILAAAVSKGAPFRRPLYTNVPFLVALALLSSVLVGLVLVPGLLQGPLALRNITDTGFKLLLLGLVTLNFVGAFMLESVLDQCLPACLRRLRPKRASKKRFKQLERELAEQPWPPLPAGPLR
inactive: [1] 0.017 | [2] 0.009 | [3] 0.035 | [4] 0.055 | Nexturastat A 0.001 | vemurafenib 0.085 | [5] -0.037 | [6] 0.014 | givinostat -0.044 | barasertib -0.052

ALDH18A1 (UniProt P54886)
inactive: [1] -0.179 | [2] 0.002 | [3] -0.04 | [4] 0.101 | Nexturastat A 0.035 | vemurafenib 0.068 | [5] 0.057 | [6] -0.137 | givinostat 0.141 | barasertib 0.214

ATAD3B (UniProt Q5T9A4)
inactive: [1] -0.07 | [2] -0.022 | [3] 0.003 | [4] -0.009 | Nexturastat A 0.236 | vemurafenib -0.024 | [5] 0.042 | [6] 0.058 | givinostat 0.05 | barasertib -0.019

ARAF (UniProt P10398)
inactive: [1] 0.063 | [2] -0.049 | [3] -0.069 | [4] -0.007 | Nexturastat A 0.003 | vemurafenib 0.064 | [5] 0.123 | [6] 0.019 | givinostat 0.029 | barasertib 0.074

ACAD9 (UniProt Q9H845)
inactive: [1] -0.022 | [2] 0.007 | [3] 0.007 | [4] -0.001 | Nexturastat A -0.061 | vemurafenib 0.053 | [5] -0.019 | [6] -0.009 | givinostat -0.012 | barasertib -0.011

AKAP8L (UniProt Q9ULX6)
inactive: [1] -0.124 | [2] -0.007 | [3] -0.092 | [4] 0.005 | Nexturastat A 0.054 | vemurafenib 0.069 | [5] 0.067 | [6] 0.02 | givinostat 0.004 | barasertib 0.047

ADK (UniProt P55263)
Chain of UniProt P55263 (P55263 whole entry, looked up): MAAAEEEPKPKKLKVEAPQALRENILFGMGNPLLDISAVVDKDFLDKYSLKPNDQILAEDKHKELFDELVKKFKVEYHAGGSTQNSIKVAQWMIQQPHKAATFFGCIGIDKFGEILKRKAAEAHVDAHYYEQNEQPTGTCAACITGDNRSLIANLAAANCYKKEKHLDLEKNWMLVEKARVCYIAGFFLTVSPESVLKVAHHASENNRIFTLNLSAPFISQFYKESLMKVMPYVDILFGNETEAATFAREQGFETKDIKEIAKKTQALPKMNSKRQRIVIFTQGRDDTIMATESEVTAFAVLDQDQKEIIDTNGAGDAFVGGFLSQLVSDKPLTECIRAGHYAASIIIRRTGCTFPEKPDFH
inactive: [1] 0.03 | [2] -0.027 | [3] 0 | [4] -0.011 | Nexturastat A -0.04 | vemurafenib -0.013 | [5] -0.046 | [6] 0.106 | givinostat -0.076 | barasertib -0.026

ADH5 (UniProt P11766)
inactive: [1] 0.004 | [2] 0.008 | [3] 0.043 | [4] 0.009 | Nexturastat A -0.103 | vemurafenib -0.007 | [5] 0.008 | [6] -0.046 | givinostat -0.01 | barasertib -0.023

ARFGAP2 (UniProt Q8N6H7)
inactive: [1] 0.03 | [2] -0.065 | [3] -0.027 | [4] -0.04 | Nexturastat A -0.033 | vemurafenib 0.02 | [5] 0.033 | [6] 0.021 | givinostat 0.06 | barasertib 0.066

BAD (UniProt Q92934)
inactive: [1] -0.198 | [2] 0.007 | [3] -0.021 | [4] -0.051 | vemurafenib -0.076 | [5] -0.037 | [6] 0.05 | givinostat -0.133 | barasertib -0.003
active: Nexturastat A -0.324

AIFM2 (UniProt Q9BRQ8)
Chain of UniProt Q9BRQ8 (Q9BRQ8 whole entry, looked up): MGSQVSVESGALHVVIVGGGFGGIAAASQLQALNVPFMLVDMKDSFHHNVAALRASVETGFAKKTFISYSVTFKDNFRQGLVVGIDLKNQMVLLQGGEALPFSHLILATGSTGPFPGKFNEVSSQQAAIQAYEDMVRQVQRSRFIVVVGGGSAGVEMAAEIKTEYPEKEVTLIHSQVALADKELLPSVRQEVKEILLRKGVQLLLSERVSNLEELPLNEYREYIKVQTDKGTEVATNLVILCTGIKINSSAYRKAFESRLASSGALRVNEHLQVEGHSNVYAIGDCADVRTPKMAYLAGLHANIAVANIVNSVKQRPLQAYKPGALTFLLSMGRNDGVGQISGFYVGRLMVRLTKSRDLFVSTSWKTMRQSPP
inactive: [1] 0.013 | [2] 0 | [3] 0 | [4] -0.017 | Nexturastat A 0.019 | vemurafenib -0.036 | [5] -0.026 | [6] 0.021 | givinostat 0.011 | barasertib -0.024

AHSA1 (UniProt O95433)
Chain of UniProt O95433 (O95433 whole entry, looked up): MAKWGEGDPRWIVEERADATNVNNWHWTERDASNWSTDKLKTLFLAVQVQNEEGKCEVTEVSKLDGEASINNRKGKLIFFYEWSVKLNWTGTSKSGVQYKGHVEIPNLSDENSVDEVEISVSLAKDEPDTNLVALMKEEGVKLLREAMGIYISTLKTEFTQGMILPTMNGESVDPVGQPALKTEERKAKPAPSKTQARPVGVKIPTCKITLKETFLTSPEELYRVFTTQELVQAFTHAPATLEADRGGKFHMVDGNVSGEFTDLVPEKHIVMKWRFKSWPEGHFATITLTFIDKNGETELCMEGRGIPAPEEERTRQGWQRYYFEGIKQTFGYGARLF
inactive: [1] -0.014 | [2] 0.006 | [3] 0 | [4] 0.062 | Nexturastat A -0.019 | vemurafenib 0.029 | [5] 0.036 | [6] -0.024 | givinostat -0.015 | barasertib 0.027

ATP6V0A1 isoform 3 (UniProt Q93050)
inactive: [1] 0.038 | [2] -0.034 | [3] -0.006 | [4] -0.051 | Nexturastat A 0.198 | vemurafenib 0.017 | [5] 0 | [6] 0.032 | givinostat 0.031 | barasertib 0.006

ATP2A3 isoform 2 (UniProt Q93084)
Chain of UniProt Q93084 (Q93084 whole entry, looked up): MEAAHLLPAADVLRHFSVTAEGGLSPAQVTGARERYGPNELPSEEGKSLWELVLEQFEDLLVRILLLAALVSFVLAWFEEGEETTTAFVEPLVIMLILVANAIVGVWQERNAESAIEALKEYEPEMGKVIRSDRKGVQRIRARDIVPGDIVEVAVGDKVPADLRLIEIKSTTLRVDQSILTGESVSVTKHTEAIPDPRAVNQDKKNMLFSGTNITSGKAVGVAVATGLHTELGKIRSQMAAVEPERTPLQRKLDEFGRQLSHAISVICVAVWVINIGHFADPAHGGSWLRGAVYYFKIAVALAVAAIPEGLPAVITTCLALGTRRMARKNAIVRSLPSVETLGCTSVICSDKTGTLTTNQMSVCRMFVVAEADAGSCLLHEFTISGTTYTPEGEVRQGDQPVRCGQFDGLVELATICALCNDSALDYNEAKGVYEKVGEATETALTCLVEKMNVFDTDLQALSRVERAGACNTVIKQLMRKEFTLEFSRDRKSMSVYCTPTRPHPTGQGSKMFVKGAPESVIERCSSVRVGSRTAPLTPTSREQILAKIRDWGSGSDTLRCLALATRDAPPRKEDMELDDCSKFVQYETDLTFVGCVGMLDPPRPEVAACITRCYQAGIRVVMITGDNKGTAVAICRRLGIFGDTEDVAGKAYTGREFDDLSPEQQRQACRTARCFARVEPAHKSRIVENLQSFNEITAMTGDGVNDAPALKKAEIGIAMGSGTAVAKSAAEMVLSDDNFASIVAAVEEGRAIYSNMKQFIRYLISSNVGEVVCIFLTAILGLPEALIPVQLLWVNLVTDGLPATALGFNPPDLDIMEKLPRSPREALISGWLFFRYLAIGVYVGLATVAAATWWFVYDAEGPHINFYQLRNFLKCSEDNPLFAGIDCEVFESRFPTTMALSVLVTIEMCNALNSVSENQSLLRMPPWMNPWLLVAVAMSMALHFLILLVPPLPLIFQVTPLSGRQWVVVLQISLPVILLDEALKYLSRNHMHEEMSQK
inactive: [1] -0.024 | [2] -0.001 | [3] -0.013 | [4] 0.004 | Nexturastat A 0 | vemurafenib -0.004 | [5] 0.032 | [6] 0.042 | givinostat -0.01 | barasertib 0.011

BST2 (UniProt Q10589)
inactive: [1] 0.059 | [2] 0.014 | [3] -0.003 | [4] -0.011 | Nexturastat A 0.023 | vemurafenib 0 | [5] -0.029 | [6] -0.095 | givinostat 0.053 | barasertib -0.097

ALG3 (UniProt Q92685)
Chain of UniProt Q92685 (Q92685 whole entry, looked up): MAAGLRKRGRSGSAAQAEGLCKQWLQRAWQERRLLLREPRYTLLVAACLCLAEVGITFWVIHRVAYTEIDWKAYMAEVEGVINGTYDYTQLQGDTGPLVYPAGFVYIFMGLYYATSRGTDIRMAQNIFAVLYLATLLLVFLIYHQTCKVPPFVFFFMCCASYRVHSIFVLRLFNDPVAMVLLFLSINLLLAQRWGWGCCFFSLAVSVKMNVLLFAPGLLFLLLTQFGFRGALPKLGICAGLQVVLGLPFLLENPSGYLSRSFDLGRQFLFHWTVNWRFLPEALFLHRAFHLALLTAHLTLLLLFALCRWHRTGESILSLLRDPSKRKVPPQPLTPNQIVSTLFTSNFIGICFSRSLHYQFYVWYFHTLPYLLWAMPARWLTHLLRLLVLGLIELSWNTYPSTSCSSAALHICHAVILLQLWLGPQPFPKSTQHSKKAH
active: [4] 0.376
inactive: [1] 0.108 | [2] 0.002 | [3] 0.113 | Nexturastat A 0.008 | vemurafenib -0.076 | [5] 0.123 | [6] -0.079 | givinostat -0.09 | barasertib 0

ATP6V1C1 (UniProt P21283)
Chain of UniProt P21283 (P21283 whole entry, looked up): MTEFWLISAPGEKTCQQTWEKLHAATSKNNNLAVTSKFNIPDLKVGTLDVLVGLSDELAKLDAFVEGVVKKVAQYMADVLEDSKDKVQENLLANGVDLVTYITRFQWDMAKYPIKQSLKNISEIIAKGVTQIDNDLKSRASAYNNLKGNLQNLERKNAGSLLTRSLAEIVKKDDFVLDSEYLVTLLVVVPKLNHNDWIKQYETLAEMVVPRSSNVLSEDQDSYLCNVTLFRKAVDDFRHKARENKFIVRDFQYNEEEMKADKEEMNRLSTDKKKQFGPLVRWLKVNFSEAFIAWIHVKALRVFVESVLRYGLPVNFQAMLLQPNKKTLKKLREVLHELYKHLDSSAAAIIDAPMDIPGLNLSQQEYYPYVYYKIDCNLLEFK
inactive: [1] 0.004 | [2] -0.037 | [3] -0.024 | [4] -0.033 | Nexturastat A 0.131 | vemurafenib -0.018 | [5] 0.057 | [6] 0.026 | givinostat 0.031 | barasertib 0.062

AGRN (UniProt O00468)
inactive: [1] -0.089 | [2] -0.294 | [3] -0.031 | [4] 0.014 | Nexturastat A -0.051 | vemurafenib -0.025 | [5] -0.072 | [6] 0.024 | givinostat -0.011 | barasertib 0.011

ATP6V1F isoform 2 (UniProt Q16864)
Chain of UniProt Q16864 (Q16864 whole entry, looked up): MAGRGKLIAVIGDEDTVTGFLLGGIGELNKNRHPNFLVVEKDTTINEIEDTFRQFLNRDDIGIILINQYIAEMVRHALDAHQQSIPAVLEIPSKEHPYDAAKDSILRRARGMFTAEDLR
inactive: [1] -0.139 | [2] 0.034 | [3] 0.011 | [4] 0.06 | Nexturastat A 0.146 | vemurafenib 0.123 | [5] -0.055 | [6] 0.038 | givinostat -0.044 | barasertib 0.072

ATP6V1H (UniProt Q9UI12)
inactive: [1] 0.028 | [2] -0.016 | [3] 0.045 | [4] 0.014 | Nexturastat A -0.008 | vemurafenib -0.004 | [5] 0.077 | [6] 0.022 | givinostat 0.03 | barasertib 0.018

BECN1 (UniProt Q14457)
Chain of UniProt Q14457 (Q14457 whole entry, looked up): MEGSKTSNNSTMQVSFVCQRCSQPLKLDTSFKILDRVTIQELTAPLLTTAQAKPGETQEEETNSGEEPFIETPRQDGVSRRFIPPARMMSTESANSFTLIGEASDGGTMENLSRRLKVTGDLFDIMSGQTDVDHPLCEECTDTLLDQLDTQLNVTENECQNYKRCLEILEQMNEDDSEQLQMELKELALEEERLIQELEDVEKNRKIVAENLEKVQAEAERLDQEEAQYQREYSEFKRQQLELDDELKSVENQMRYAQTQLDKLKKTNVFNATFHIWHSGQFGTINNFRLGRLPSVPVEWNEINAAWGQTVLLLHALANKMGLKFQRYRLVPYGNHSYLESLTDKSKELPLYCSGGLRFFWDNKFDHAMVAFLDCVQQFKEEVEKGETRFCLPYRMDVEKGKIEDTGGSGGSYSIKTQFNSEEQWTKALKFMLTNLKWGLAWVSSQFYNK
inactive: [1] -0.04 | [2] 0.029 | [3] 0 | [4] 0.04 | Nexturastat A 0.015 | vemurafenib 0.055 | [5] -0.01 | [6] -0.024 | givinostat -0.018 | barasertib -0.012
